According to PubChem BioAssay (EPA / NIEHS):
The source made the active and inactive calls. Rule for the calls: active = hit-call score of the fitted dose curve at least 0.9, where 1 is the maximum; inactive = score below 0.9.

Assay: ATG_M_61_CIS: Attagene CIS-FACTORIAL HepG2 Assay for M61 Transcription Factor (Internal Marker) (AID 2282937)
Conditions: HepG2 Attagene CIS-FACTORIAL M61 internal marker reporter; actives raise or lower the signal
Protocol: ATG_CIS is a cell-based, multiplexed-readout assay that uses HepG2, a human liver cell line, with measurements taken at 24 hours after chemical dosing in a 24-well plate.ATG_M_61_CIS is one of 52 assay component(s) measured or calculated from the ATG_CIS assay. It is designed to make measurements of mRNA induction, a form of inducible reporter, as detected with fluorescence intensity signals by Reverse transcription polymerase chain reaction (RT-PCR) and Capillary electrophoresis technology.Data from the assay component ATG_M_61_CIS was analyzed into 1 assay endpoint. This assay endpoint, ATG_M_61_CIS, was analyzed with bidirectional fitting relative to DMSO as the negative control and baseline of activity. Using a type of inducible reporter, measures of mRNA for gain or loss-of-signal activity can be used to understand the background control at the transcription factor-level as they relate to the gene . Furthermore, this assay endpoint can be referred to as a secondary readout, because this assay has produced multiple assay endpoints where this one serves a background control function. To generalize the intended target to other relatable targets, this assay endpoint is annotated to the background measurement intended target family, where the subfamily is internal marker.
Human liver HepG2 cells are transiently transfected with multiple reporter transcription units (MRTUs) in 6-well plates using FuGene 6 reagent (Roche; 3 ml FuGene/1 mg DNA). The MRTU constructs are regulated by a cis-regulating element (promoter). […] A major difference between the CIS and TRANS system is that in CIS activities of endogenous TFs are measured, whereas the TRANS assay evaluates changes in activities of exogenous, chimeric NR-Gal4 proteins. […] At the end of 24 hour incubation, total RNA was isolated using TriZol reagent (Invitrogen). The isolated RNA is then reverse-transcribed using oligo(dT) primer and Mo-MLV reverse transcriptase (Invitrogen) with DNAse I (Ambion) treatment for 30 min. The one-tenth of the produced cDNA was amplified by PCR using Taq DNA polymerase (Invitrogen) and two reporter sequence-specific primers. The PCR products were fluorescently labeled by primer extension with 6-arboxyfluorescein (6-FAM) 5'-labeled reporter sequence-specific primer (2 min at 95 C, 20 s at 68 C and 10 min at 72 C) and these products were digested with 5U of HpaI (New England Biolabs) for 2h at 37 C. The fragments were purified using Qiaquick PCR columns (Qiagen), analyzed on an ABI 3130xL genetic analyzer (Applied Biosystems) with peak positions identified by using a set of X-rhodamine (ROX)-labeled MapMarker1000 molecular weight standards (BioVentures). The raw capillary electrophoresis data was processed using Attagraph software (Attagene).

Row | SMILES | outcome
1 | CCC(=O)Oc1ccc(/C(CC)=C(\CC)c2ccc(OC(=O)CC)cc2)cc1 | inactive
2 | CCCCCCOc1cc(C)c(O)c(C)c1C | inactive
3 | CCCOCCOCCOCCO | inactive
4 | Cc1cc(C)c(C)cc1C | inactive
5 | C=C[Si](OC(C)=O)(OC(C)=O)OC(C)=O | inactive
6 | CCOC(=O)N1CCC(=C2c3ccc(Cl)cc3CCc3cccnc32)CC1 | inactive
7 | Cn1c(=O)[nH]c2ncn(C)c2c1=O | inactive
8 | COC(=O)c1ccccc1OC | inactive
9 | Cc1cc(C)c(C)c(C)c1 | inactive
10 | CC(C)(C)C(=O)CCc1ccc(Cl)cc1 | inactive
11 | [Cl][Nd]([Cl])[Cl] | inactive
12 | CCCC(=O)OCc1ccccc1 | inactive
13 | CC1=NN(c2cc(S(=O)(=O)O)ccc2Cl)C(=O)C1N=Nc1ccccc1 (stereo not given) | inactive
14 | c1c[nH]cn1 | inactive
15 | CC(=O)Oc1ccc(C(C)=O)cc1 | inactive
16 | O=S1(=O)OC(c2ccc(O)cc2)(c2ccc(O)cc2)c2ccccc21 | inactive
17 | CCC(Cc1ccccc1)(C(=O)c1ccc(N2CCOCC2)cc1)N(C)C (stereo not given) | inactive
18 | CO[Si](CCC1CCC2OC2C1)(OC)OC (stereo not given) | inactive
19 | CN1C(=O)N(C)C(O)C1O (stereo not given) | inactive
20 | Cc1ccc2oc(=O)ccc2c1 | inactive

Row | SMILES | outcome
21 | C=C(C)C(=O)OCCOc1ccccc1 | inactive
22 | O=S(=O)(O)c1ccc2cc(O)c(S(=O)(=O)O)cc2c1 | inactive
23 | Cc1ccc([N+](=O)[O-])cc1S(=O)(=O)O | inactive
24 | C=CC(=O)OCCOC(=O)C=C | inactive
25 | N=c1ccn2c(n1)O[C@H]1[C@H](O)[C@@H](CO)O[C@H]12 | inactive
26 | CC1(C)[C@H]2CC[C@]1(C)C(=O)C2 | inactive
27 | CCCCCCC(O)CO (stereo not given) | inactive
28 | O=c1c2ccccc2oc2ccccc12 | inactive
29 | Nc1ccc(-c2ccc(F)cc2)cc1 | inactive
30 | O=C1CCCN1CCO | inactive
31 | O=c1cc(-c2ccccc2)oc2ccccc12 | inactive
32 | Cc1cc(=O)n(-c2ccccc2)n1C | inactive
33 | Cc1cccc(N)n1 | inactive
34 | FC(F)(F)C(=NOCC1OCCO1)c1ccc(Cl)cc1 | inactive
35 | O=C(O)c1cc2ccccc2nc1C(=O)O | inactive
36 | CC(=O)c1ccc[nH]1 | inactive
37 | C1=Cc2ccccc2C1 | inactive
38 | CO[Si](OC)(OC)c1ccccc1 | inactive
39 | O=P(O)(O)Oc1ccccc1 | inactive
40 | O=S(=O)(O)CC(O)CCl (stereo not given) | inactive
